Compound activity deposited in PubChem by National Center for Advancing Translational Sciences (NCATS).
In the library only some 2.4% were active in any assay of this set; here they are far more common.
D2 ag-1 – activates the human D2 dopamine receptor | P14416 | DiscoveRx PathHunter D2 beta-arrestin, luminescence, 90 min; 100% = 57 uM dopamine signal | activation, % (no concentration beside the values) | 0.084% of 360,000 active | AID 624465; in the data active = activation above about 40%; inconclusive = between about 15% and that limit
Target sequence (P14416 whole entry, looked up): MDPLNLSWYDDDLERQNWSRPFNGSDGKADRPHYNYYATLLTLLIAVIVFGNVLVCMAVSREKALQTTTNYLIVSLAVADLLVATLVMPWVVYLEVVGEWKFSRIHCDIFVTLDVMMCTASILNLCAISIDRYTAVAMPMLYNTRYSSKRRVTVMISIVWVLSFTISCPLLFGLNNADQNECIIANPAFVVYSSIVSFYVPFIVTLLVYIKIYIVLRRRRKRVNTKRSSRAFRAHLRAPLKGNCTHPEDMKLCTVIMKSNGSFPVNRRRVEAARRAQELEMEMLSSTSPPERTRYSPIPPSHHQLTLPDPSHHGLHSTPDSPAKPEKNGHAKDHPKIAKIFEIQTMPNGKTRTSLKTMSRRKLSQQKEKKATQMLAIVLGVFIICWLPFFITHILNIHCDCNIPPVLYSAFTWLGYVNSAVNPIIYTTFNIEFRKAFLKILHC
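DiscoveRx PathHunter D2 beta-arrestin cells (2,100/well) attached overnight, then compound-stimulated 90 min at 37 C in HBSS/10 mM HEPES/0.1% Tween-20 buffer; beta-galactosidase complementation read by luminescence after 1 h at ambient temperature. Dopamine 57 uM final (EC100) as control.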
D2 PAM-1 – positive allosteric modulators of human D2 dopamine receptor | P14416 | DiscoveRx D2 beta-arrestin cells, luminescence, 90 min; 100% = 57 uM dopamine signal | potentiation, % (concentration not given with the values) | 0.23% of 360,000 active | AID 624464; in the data active = potentiation above about 50%; inconclusive = mostly about 30% to 49%
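D2 cells co-treated with compound plus 50 nM dopamine (EC20) for 90 min at 37 deg C to detect potentiation. Beta-arrestin recruitment was read as enzyme-fragment luminescence after 1 h at ambient temperature. Full response was set by 57 uM dopamine.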
D2 antag – antagonizes the human D2 dopamine receptor; 2% of 340,000 active; HEK293 TREx D2 cells, calcium flux, dopamine EC80; P14416; inhibition, % at 10 µM; in the data active = inhibition above about 30%; inactive = below that, where a call was filed
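Compounds are added to dye-loaded, induced HEK293 T-REx cells coupled to calcium release via D2; after a 3 min kinetic read an EC80 dopamine stimulus is given and fluorescence is recorded for 3 more min.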
D2 PAM-2 – D2 dopamine receptor (human) potentiation | potentiation, % at 10 µM | HEK293 T-REx D2, calcium flux, EC20 dopamine potentiation | 0.34% of 340,000 active | AID 485347 | P14416;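 active = potentiation over 3 SD above the plate norm, cut at about 30% in these data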
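Calcium flux readout, no-wash dye, 1 read/s. Inducible HEK293 Trex D2 line, overnight 30 C. Compound alone 180 s (agonist flags), then EC20 dopamine, another 180 s to score potentiation.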
D2 ag-2 – agonists of human D2 dopamine receptor. P14416. HEK293 T-REx D2 cells, calcium flux agonist mode. activation, % at 2 µM. 0.53% of 340,000 active. AID 485358;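 active = activation over 3 SD above normal in the single-dose calcium agonist read, cut at about 30% in these data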
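Calcium-flux readout, 1 cycle/sec over 180 s following compound pin transfer, in inducible HEK293 Trex D2 cells (force-coupled); dopamine controls included. Positive calcium responses during this window marked compounds as potential agonists.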
Numbers stand for hits; – = inactive; ? = inconclusive; · = not tested or not shown; ! = not active in a repeat.

SMILES	D2 ag-1	D2 PAM-1	D2 antag	D2 PAM-2	D2 ag-2
CC(C)(C)CN1CCC(Oc2cccc(C(=O)N3CCNC(=O)C3(C)C)c2)CC1	–	–	31.6	–	–
O=C(c1ccccc1)N1CCN(CC(O)COc2ccc(Br)cc2)CC1 (stereo unspecified)	–	–	–	–	–
COc1ccc(C(=O)NC(=S)Nc2ccccc2N2CCOCC2)cc1[N+](=O)[O-]	–	–	39	–	–
CCOc1ccc(CNc2ccc(N3CCN(Cc4ccccc4)CC3)cc2)cc1	–	–	59	–	–
O=C(O)CC1(CC(=O)N2CCC(C(=O)O)CC2)CCCC1	–	–	–	–	–
CN(C)c1ccc(NC(=O)CN2CCN(CC(=O)Nc3ccc(Br)cc3)CC2)cc1	·	·	·	–	–
Cc1ccsc1C=Nc1ccc(O)cc1	?	75	–	–	–
CCOc1ccccc1NC(=O)CN1C(=O)CC(c2ccc(C)c(C)c2)=Nc2ccccc21	·	·	·	·	–
CCN(Cc1nc2ccccc2c(=O)[nH]1)C(=O)c1cccc(S(=O)(=O)N2CCc3ccccc32)c1	–	–	47.4	–	–
C[C@H](N=C1NS(=O)(=O)c2ccccc21)C(=O)OCc1cc([N+](=O)[O-])cc2c1OCOC2	–	–	45	–	–
O=C(c1ccc(Br)s1)N1CCN(Cc2ccc3c(c2)OCO3)CC1	–	–	78.4	–	–
Cc1onc(-c2c(Cl)cccc2Cl)c1C(=O)NCCCN1CCOCC1	–	–	43	–	–
CCc1ccccc1NC(=O)c1sc2nc(C)cc(COC)c2c1N	·	·	·	–	–
O=C1CSC(=S)N1/N=C/c1cc(Br)c(O)c(Br)c1	–	–	–	–	84.6
COC(=O)C/C=C/[C@@H](C)[C@@H](/C=N/OC[C@@H](C)[C@H](OCc1ccccc1)C(C)C)NS(=O)(=O)c1ccc(C)cc1	·	·	·	–	·
CCOC(=O)COc1cc(C)c(Cl)cc1C(=O)c1ccn2nc(-c3ccc(OC)cc3)cc2n1	·	·	·	–	–
COc1ccc(C(=O)c2ccc(N3CCN(C4CC(=O)NC4=O)CC3)cc2)cc1F (stereo unspecified)	–	–	34	–	–
CC(C)CN1CCC(=O)N([C@H](CN=[N+]=[N-])Cc2ccccc2)CC1	–	–	–	–	–
Cc1ccccc1C(=O)NC1CCN(Cc2ccccc2)CC1	–	–	–	–	–
Cc1ccc(-c2nnc(NC(=O)Cc3ccc(F)cc3)o2)c(C)c1	–	–	67	–	–
COc1cc(-c2csc(C)n2)ccc1O	–	–	–	–	–
Cc1nnc(SCc2nc(-c3ccc(Cl)cc3)no2)n1-c1ccc(F)cc1	·	·	·	–	–
Cc1ccccc1CC(=O)N1CCN(C(=O)c2ccco2)CC1	–	–	–	–	–
COc1cc2[nH]c(-c3ccc(C)cc3)cc(=O)c2cc1OC	–	–	84	–	–
O=C(Nc1cccs1)Nc1cccnc1Cl	–	–	36.7	–	–
SMILES	D2 ag-1	D2 PAM-1	D2 antag	D2 PAM-2	D2 ag-2
Cc1ccc(-n2ncc3c(N(C)Cc4ccccc4)ncnc32)cc1	·	·	·	–	–
COc1ccc(-n2nc([N+](=O)[O-])c(=NCCc3ccccc3)n2O)cc1	?	131.2	–	–	–
Cc1ccc(C)c(Cn2ncc3ccccc32)c1	–	–	–	41	–
COc1ccc(O)c(/C=N/NC(=O)CCC(=O)Nc2cccc(C)c2)c1	–	–	–	–	–
Cc1ccc(C)c(N2CCN(CCCNC(=O)Cn3cc4c(n3)CCCCC4)CC2)c1	–	–	65	–	–
COc1cc(NC(=O)c2cc(-c3ccccc3)on2)cc(OC)c1OC	–	–	–	–	–
COc1cc(SC)ccc1C(=O)Nc1nc2ccccc2[nH]1	–	–	34	–	–
COc1ccccc1N1CCN(CCCCN2C(=O)C3CCCN3C2=O)CC1 (stereo unspecified)	–	–	·	·	·
O=C(NCCn1cc(SCc2ccc(F)cc2)c2ccccc21)c1cccs1	·	·	·	–	–
CCOc1ccc(CCNC(=O)Cn2ncc3c([nH]c4ccccc43)c2=O)cc1OCC	·	·	·	–	–
COc1ccccc1N1CCN(C(=O)c2ccc3c(c2)N(Cc2ccccc2)C(=O)c2ccccc2S3(=O)=O)CC1	·	·	·	–	–
Cn1ccnc1SCC(=O)Nc1ccc(Cl)cn1	–	–	31	–	–
CNC(C)C(=O)NC(C(=O)N1CCCC1C(=O)NC1CCCc2ccccc21)C(C)C (stereo unspecified)	–	–	–	–	–
CC(=O)N1CCOc2ccc(S(=O)(=O)N3CCC(C(=O)Nc4cc(C)cc(C)c4)CC3)cc21	–	–	52.0	–	–
Cc1ccc(C(C)C)c(OCCNCCc2ccccc2)c1	–	–	41.4	–	–
Nc1nc(N)c(S(=O)(=O)c2ccccc2)c(Nc2ccc(Br)cc2)n1	·	·	·	–	·
Cc1ccc(C(c2sc3nc(C)nn3c2O)N2CCN(C(=O)c3ccco3)CC2)cc1 (stereo unspecified)	–	–	–	–	–
O=C(NCC(c1ccco1)N1CCCC1)c1cn(-c2ccccc2)nc1-c1ccc(F)cc1 (stereo unspecified)	–	–	76	–	–
O=C(CCCCCN1C(=O)CCC1=O)Nc1ncn[nH]1	–	–	45	·	–
O=C(OCC(=O)N1CCCc2ccccc21)c1ccc(S(=O)(=O)C(F)F)cc1	–	–	42	–	–
O=C1CSc2ccc(S(=O)(=O)NCc3ccc(Cl)cc3)cc2N1	–	–	36	–	–
CC1Oc2ccccc2N(CC(=O)NC2CC2)C1=O (stereo unspecified)	–	–	33	·	–
Cc1cc(C)cc(NC(=O)C2CCN(S(=O)(=O)c3ccc4[nH]c(=O)ccc4c3)CC2)c1	–	–	31.2	–	–
Cc1ccccc1N=Cc1cc2c(cc1O)OC(N)=C(C#N)C2c1ccccc1 (stereo unspecified)	–	–	33	–	–
CCOc1ccc(CCNC(=O)C2CCC(CNS(=O)(=O)c3ccc(Cl)cc3)CC2)cc1OCC (stereo unspecified)	·	·	·	–	–
CCN(CC)CCSc1nnc2c3cc(F)ccc3n(Cc3ccccc3)c2n1	–	–	–	–	–
O=C(c1cccs1)N(Cc1ccco1)Cc1cc2ccccc2[nH]c1=O	–	–	59.8	–	–
CC(=O)Nc1ccc(N(C(=O)c2ccco2)C(C(=O)NC2CCCCC2)c2ccccc2)cc1 (stereo unspecified)	–	–	36.7	–	–
CC(C)CN1CCN(Cc2ccc(C#CC(C)(C)O)cc2)CC1CCO (stereo unspecified)	–	–	33	–	–
